Assay results reported in PubChem BioAssay.
Records with an inconclusive call do not appear. Calls of active or inactive are those of the source.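 How the source made its calls, unless noted: active means normalized viability below 100% at a tested concentration; inactive means the rest.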

How the values were obtained:
[1] = growth inhibition of DIPG glioma cells, dose response, cell-based, JHH-DIPG-1, MIPE4.0, CellTiter-Glo, qHTS (AID 1347062; cut-off not given, nearly all actives have AC50 up to about 27 µM); settings: JHH-DIPG-1 viability, CellTiter-Glo ATP luminescence
[2] = growth inhibition of DIPG glioma cells, dose response, cell-based, SU-DIPG-IV, MIPE4.0, CellTiter-Glo, qHTS (AID 1347063; cut-off not given, nearly all actives have AC50 up to about 30 µM;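 further: compound exposure lasted 48 hours before the viability readout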); settings: SU-DIPG-IV viability, CellTiter-Glo ATP luminescence
[3] = growth inhibition of DIPG glioma cells, dose response, cell-based, SU-DIPG-XIII, MIPE5.0, CellTiter-Glo, qHTS (AID 1347064; cut-off not given, nearly all actives have AC50 up to about 23 µM); settings: SU-DIPG-XIII viability, CellTiter-Glo ATP luminescence
[4] = SU-DIPG-VI glioma cell viability, MIPE4.0 library, CellTiter-Glo luminescence, qHTS (AID 1347066; cut-off not given, nearly all actives have AC50 up to about 30 µM;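 further: cells exposed to compound for 48 hours before readout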); settings: CellTiter-Glo ATP luminescence
[5] = SU-DIPG-XXV glioma cell viability, MIPE5.0 library, qHTS (AID 1347068; cut-off not given, nearly all actives have IC50 up to about 30 µM)
[6] = sensitizers of A549 cells to miR-34 induction, primary screen, imaging, A549 dox-inducible miR-34, nuclei and caspase counts (AID 1347080;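 active means compounds whose cell count with miR-34 switched on is under 0.7 times the count with it off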); settings: A549 miR-34 inducible, Hoechst nuclei count, 48 h
[7] = modifiers of HSF1 nuclear foci, imaging, Selleck Cancer Library (AID 1347162; in the data active means plate-normalised HSF1 focus index below about 0.46); settings: human cells, at 10 µM; SSMD: measured here: HSF1 foci SSMD mean; cell count: measured here: cell number; plate-normalised HSF1 focus index: stronger effect = lower value
[8] = survival rescue of mitochondrial mutant cells in low glucose, primary screen, MELAS cybrids, Rieske KO mouse fibroblasts, CellTiter-Glo (AID 1508586;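 active means mean z-score across replicates of 1.96 or higher in either the MELAS or the Rieske mutant cell line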;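 further: z relative to plate mean and SD of compound and empty wells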)
[9] = ovarian cancer cell viability with rucaparib, profiling panel, oncology-focused library, rucaparib conditional (AID 1508598); settings: patient-derived ovarian cancer cells, CellTiter-Glo viability, 144 h, stronger effect = lower value
[10] = growth inhibition of DIPG glioma cells, dose response, cell-based, SU-DIPG-XIII, MIPE4.0, CellTiter-Glo, qHTS (AID 1347061; cut-off not given, nearly all actives have AC50 up to about 37 µM;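 further: cells exposed to compound for 48 hours before readout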); settings: SU-DIPG-XIII viability, CellTiter-Glo ATP luminescence
[11] = stronger effect = lower value, cell number ratio, induced over uninduced
[12] = measured here: relative caspase fold change +Dox/-Dox
[13] = measured here: total cells with miR-34 induction, stronger effect = lower value
[14] = measured here: total cells without miR-34 induction
[15] = MELAS cybrid survival, CellTiter-Glo 48 h, stronger effect = higher value
[16] = Rieske KO mouse fibroblast survival, CellTiter-Glo 72 h
[17] = at 0.000305 µM, OCI-C5x cells, with rucaparib 10 µM, 100% = cells with rucaparib alone
[18] = at 0.000305 µM, OCI-C5x cells, without rucaparib
[19] = at 0.000305 µM, OCI-P5x cells, with rucaparib 20 µM, 100% = cells with rucaparib alone
[20] = at 0.000305 µM, OCI-P5x cells, without rucaparib
[21] = at 0.00122 µM, OCI-C5x cells, with rucaparib 10 µM, 100% = cells with rucaparib alone
[22] = at 0.00122 µM, OCI-C5x cells, without rucaparib
[23] = at 0.00122 µM, OCI-P5x cells, with rucaparib 20 µM, 100% = cells with rucaparib alone
[24] = at 0.00122 µM, OCI-P5x cells, without rucaparib
[25] = at 0.00488 µM, OCI-C5x cells, with rucaparib 10 µM, 100% = cells with rucaparib alone
[26] = at 0.00488 µM, OCI-C5x cells, without rucaparib
[27] = at 0.00488 µM, OCI-P5x cells, with rucaparib 20 µM, 100% = cells with rucaparib alone
[28] = at 0.00488 µM, OCI-P5x cells, without rucaparib
[29] = at 0.0195 µM, OCI-C5x cells, with rucaparib 10 µM, 100% = cells with rucaparib alone
[30] = at 0.0195 µM, OCI-C5x cells, without rucaparib
[31] = at 0.0195 µM, OCI-P5x cells, with rucaparib 20 µM, 100% = cells with rucaparib alone
[32] = at 0.0195 µM, OCI-P5x cells, without rucaparib
[33] = at 0.0781 µM, OCI-C5x cells, with rucaparib 10 µM, 100% = cells with rucaparib alone
[34] = at 0.0781 µM, OCI-C5x cells, without rucaparib

CCCS(=O)(=O)Nc1ccc(F)c(C(=O)c2c[nH]c3ncc(-c4ccc(Cl)cc4)cc23)c1F
outcome [1]: inactive | AC50 [2]: 14.8 µM (active) | outcome [3]: inactive | outcome [4]: inactive | outcome [5]: inactive | fold change [6, 11]: 0.763 (inactive) | fold change [6, 12]: 1 | cell count [6, 13]: 5420 | cell count [6, 14]: 7100 | SSMD [7]: 2.8 | cell count [7]: 6960 | plate-normalised HSF1 focus index [7]: 1.15 (inactive) | z-score [8, 15]: -0.461 (inactive) | z-score [8, 16]: -0.424 | viability [9, 17]: 120% (inactive) | viability [9, 18]: 96.8% (active) | viability [9, 19]: 95.6% (active) | viability [9, 20]: 93% (active) | viability [9, 21]: 112% (inactive) | viability [9, 22]: 111% (inactive) | viability [9, 23]: 99.5% (active) | viability [9, 24]: 96.2% (active) | viability [9, 25]: 123% (inactive) | viability [9, 26]: 106% (inactive) | viability [9, 27]: 103% (inactive) | viability [9, 28]: 99% (active) | viability [9, 29]: 107% (inactive) | viability [9, 30]: 107% (inactive) | viability [9, 31]: 107% (inactive) | viability [9, 32]: 102% (inactive) | viability [9, 33]: 105% (inactive) | viability [9, 34]: 107% (inactive) | viability ([9]; at 0.0781 µM, OCI-P5x cells, with rucaparib 20 µM, 100% = cells with rucaparib alone): 103% (inactive) | viability ([9]; at 0.0781 µM, OCI-P5x cells, without rucaparib): 104% (inactive) | viability ([9]; at 0.313 µM, OCI-C5x cells, with rucaparib 10 µM, 100% = cells with rucaparib alone): 106% (inactive) | viability ([9]; at 0.313 µM, OCI-C5x cells, without rucaparib): 107% (inactive) | viability ([9]; at 0.313 µM, OCI-P5x cells, with rucaparib 20 µM, 100% = cells with rucaparib alone): 93.7% (active) | viability ([9]; at 0.313 µM, OCI-P5x cells, without rucaparib): 105% (inactive) | viability ([9]; at 1.25 µM, OCI-C5x cells, with rucaparib 10 µM, 100% = cells with rucaparib alone): 49.6% (active) | viability ([9]; at 1.25 µM, OCI-C5x cells, without rucaparib): 35% (active) | viability ([9]; at 1.25 µM, OCI-P5x cells, with rucaparib 20 µM, 100% = cells with rucaparib alone): 45.5% (active) | viability ([9]; at 1.25 µM, OCI-P5x cells, without rucaparib): 10.7% (active) | viability ([9]; at 5 µM, OCI-C5x cells, with rucaparib 10 µM, 100% = cells with rucaparib alone): 97.9% (active) | viability ([9]; at 5 µM, OCI-C5x cells, without rucaparib): 105% (inactive) | viability ([9]; at 5 µM, OCI-P5x cells, with rucaparib 20 µM, 100% = cells with rucaparib alone): 49.3% (active) | viability ([9]; at 5 µM, OCI-P5x cells, without rucaparib): 16.3% (active)

CN(C)Cc1ccc(-c2nc3cccc4c3n2CCNC4=O)cc1
AC50 [10]: 18.7 µM (active) | outcome [4]: inactive | outcome [5]: inactive | fold change [6, 11]: 0.89 (inactive) | fold change [6, 12]: 1.02 | cell count [6, 13]: 6740 | cell count [6, 14]: 7560 | SSMD [7]: -0.246 | cell count [7]: 7430 | plate-normalised HSF1 focus index [7]: 0.994 (inactive) | z-score [8, 15]: -0.319 (inactive) | z-score [8, 16]: -0.0135 | viability [9, 17]: 114% (inactive) | viability [9, 18]: 127% (inactive) | viability [9, 19]: 98.3% (active) | viability [9, 20]: 118% (inactive) | viability [9, 21]: 111% (inactive) | viability [9, 22]: 142% (inactive) | viability [9, 23]: 98.2% (active) | viability [9, 24]: 119% (inactive) | viability [9, 25]: 109% (inactive) | viability [9, 26]: 121% (inactive) | viability [9, 27]: 102% (inactive) | viability [9, 28]: 115% (inactive) | viability [9, 29]: 110% (inactive) | viability [9, 30]: 128% (inactive) | viability [9, 31]: 97% (active) | viability [9, 32]: 111% (inactive) | viability [9, 33]: 112% (inactive) | viability [9, 34]: 136% (inactive)
